Experimental data taken from PubChem BioAssay (NCATS).
Results filed as inconclusive are left out. A number with no mark means an inactive call. Activity calls are given as the source filed them. The call rests on the fitted dose curve; in most records, active means well fitted inhibition curve with a large enough effect; inconclusive means small, poorly fitted or top-dose-only effect; inactive means no such curve, though single readings can be large or run the other way.
Potency means the concentration at half of the fitted maximal effect.

Test: Primary fluorescence-based thiol-reactive (MSTI) qHTS assay for identification of artifact compounds. (AID 1845221); further: nearly all actives have a fitted effect of over 65% in size;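 on activity change, negative = thiol reactive: thiol-reactive compounds lower the probe fluorescence signal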
Conditions: MSTI thiol-reactivity probe, 1 h; series mostly up to 53.8 µM; activity change, negative = thiol reactive: at the top concentration
Method in brief: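 In PBS pH 7.4 with 2% DMSO, each compound met 4 uM MSTI for one hour at ambient temperature, shielded from light, before fluorescence detection.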
In the case of `Cc1oc(S(=O)(=O)N2CCCCC2)cc1NC(=O)Nc1ccccc1`, the “activity change, negative = thiol reactive” value (shortened to “activity change”) is reported as 48.4%. For `O=C(/C=C/c1ccc(O)cc1)OC[C@H]1O[C@@H](O/C(=C\c2ccccc2)C(=O)O)[C@H](O)[C@@H](O)[C@@H]1O`, the “activity change” value was 27.3% [at 25.6 µM]. In the case of `COC(=O)C1=CO[C@@H](O[C@@H]2O[C@H](CO)[C@@H](O)[C@H](O)[C@H]2O)/C(=C\CO)[C@@H]1CC(=O)OCCc1ccc(O)cc1`, the Potency is reported as 6.53 µM (active). In the case of `C=CC(C)(C)C12Nc3c(ccc4c3OC(C)(C)C=C4)C1(O)CC1C(=O)N3CCCC3C(=O)N12` (configuration not stated), the “activity change” value is reported as 4.33% [at 25.6 µM]. Compound `CC(=O)O[C@@H]1[C@H](O[C@@H]2OC[C@](O)(CO)[C@H]2O)[C@@H](O[C@@H]2O[C@@H](C)[C@H](O)[C@@H](O[C@@H]3O[C@H](CO)[C@@H](O)[C@H](O)[C@H]3O)[C@H]2O)[C@H](OC(=O)[C@]23CCC(C)(C)C[C@H]2C2=CCC4[C@@]5(C)C[C@H](O)[C@H](O[C@@H]6O[C@H](C(=O)O)[C@@H](O)[C@H](O)[C@H]6O)[C@@](C)(C(=O)O)C5CC[C@@]4(C)[C@]2(C)CC3)O[C@@H]1C` (some centres not stated) has an activity change, negative = thiol reactive of 238% [at 11.5 µM]. In the case of `COc1ccc(CC(NC(C)=O)C(=O)O)cc1` (configuration not stated), the Potency is reported as 4.74 µM (active). Compound `COC1CC(O[C@H]2CC[C@@]3(C)C(=CC[C@]4(O)C3[C@H](O)[C@@H](O)[C@]3(C)[C@@H]([C@H](C)O)CC[C@@]34O)C2)OC(C)C1OC1CC(OC)C(OC2CC(OC)C(OC3OC(C)C(OC4OC(CO)C(O)C(O)C4O)C(OC)C3O)C(C)O2)C(C)O1` (some centres not stated) has an activity change, negative = thiol reactive of 43.2% [at 11.5 µM].
